NPC1 prom act – qHTS Assay for NPC1 Promoter Activators. Huh7 NPC1 promoter luciferase reporter, 24 h. Potency, µM (doses to about 9.22 µM), for inactives: top-dose activation, usual class: activators. 320,000 tested, 2.4% active. AID 485313, 2010; also: % of control where 0% means no effect; nearly all actives have a fitted effect of over 60% in size
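Luciferase expression driven by the NPC1 promoter was measured in stably transfected Huh7 cells after a 24 h compound incubation, using a luciferase reagent and a luminescence read.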
FLuc counter – qHTS profiling assay for firefly luciferase inhibitor/activator using purifed enzyme and Km concentrations of substrates (counterscreen for miR-21 project). purified FLuc, Km substrates, luminescence inhibition. Potency, µM (doses to about 57.5 µM), without a hit: at the top dose activity change, negative = inhibition, hits mostly inhibitors. 360,000 tested, 6.9% active. AID 588342, 2011;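 also: plate controls were vehicle for no effect and reference inhibitor for full effect; nearly all actives have a fitted effect of over 55% in size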
Target sequence (P08659 whole entry, looked up): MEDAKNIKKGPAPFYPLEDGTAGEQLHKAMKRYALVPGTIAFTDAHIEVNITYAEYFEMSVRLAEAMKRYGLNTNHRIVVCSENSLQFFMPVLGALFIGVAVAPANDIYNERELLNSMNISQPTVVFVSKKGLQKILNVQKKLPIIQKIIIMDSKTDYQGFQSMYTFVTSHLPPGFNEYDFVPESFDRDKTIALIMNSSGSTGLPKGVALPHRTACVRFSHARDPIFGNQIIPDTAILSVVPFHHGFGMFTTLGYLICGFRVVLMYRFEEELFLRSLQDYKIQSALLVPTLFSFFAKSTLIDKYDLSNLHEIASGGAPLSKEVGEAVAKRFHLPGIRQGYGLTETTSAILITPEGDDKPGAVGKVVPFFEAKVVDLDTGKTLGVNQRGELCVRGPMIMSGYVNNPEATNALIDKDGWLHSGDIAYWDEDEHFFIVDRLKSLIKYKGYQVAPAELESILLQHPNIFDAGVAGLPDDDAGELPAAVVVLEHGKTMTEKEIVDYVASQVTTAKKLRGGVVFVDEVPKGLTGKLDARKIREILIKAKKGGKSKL
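Purified P. pyralis luciferase (10nM final) with 10uM D-luciferin and 10uM ATP (Km levels) in 50mM Tris acetate pH 7.5, 10mM Mg acetate, 0.01% Tween-20, 0.05% BSA; qHTS 6-point titration, ~60 µM downward; luminescence read.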
ELG1 genotoxic – qHTS screen for small molecules that induce genotoxicity in human embryonic kidney (HEK293T) cells expressing luciferase-tagged ELG1; Potency, µM (highest dose often 46 µM), without a hit: at the highest dose activity change, positive = activation, hits mostly activators; AID 504466, 2011; 330,000 tested, 1.3% active; HEK293T ELG1-luciferase reporter, luminescence, 16 h; also: % of control where 0% means no effect; nearly all actives have a fitted effect of over 60% in size
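ELG1-luciferase HEK293T cells, 2,000/well; compound pinned in; 16 hr, 37 °C, 5% CO2; ONE-Glo, 30 min RT; luminescence on CCD imager.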
Luc counter – Counterscreen for Luciferase (Kinase-Glo TM) Inhibition; Potency, µM (titrated, usually from 38.3 µM), for inactives: at the top dose activity change, negative = inhibition, usual class: inhibitors; Kinase-Glo luciferase, ATP luminescence, 8 min; AID 1379, 2008; 200,000 tested, 0.28% active; Luciferin 4-monooxygenase (Photuris pensylvanica), Q27757; also: % is scaled to controls: 0 for no effect and ±100 for the full control effect; nearly all actives have a fitted effect of over 60% in size
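Substrate mix (final 50 mM imidazole pH 7.2, 50 mM KCl, 7 mM MgCl2, 10 uM ATP, 0.01% Tween 20, 0.05% BSA) plus pin-tool compound, then Kinase-Glo detection mix; 8 min ambient, luminescence read.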
Rab9 promoter act – qHTS Assay for Rab9 Promoter Activators; Huh7 Rab9 promoter-luciferase reporter, luminescence, 24 h; Potency, µM (series often up to 9.22 µM), for inactives: at the highest dose activation, negative = inhibition, hits mostly activators; 320,000 tested, 2.8% active; also: % of control where 0% means no effect; nearly all actives have a fitted effect of over 60% in size
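Cells were plated at 1500 per well in reduced-serum medium with 10% FBS and left 2 h. Compound in DMSO was then added for 24 h at 37 °C. Reporter signal was read by luminescence after 10 min with luciferase detection reagent.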
SMN2 splice enh – qHTS Assay for Enhancers of SMN2 Splice Variant Expression; Potency, µM (titrated, usually from 46.1 µM), for inactives: at the top dose activity change, positive = activation, most hits filed as activators; 210,000 tested, 2.8% active; AID 1458, 2008; HEK293 SMN2-luciferase splicing reporter, luminescence, 30-36 h; also: % of control where 0% means no effect; nearly all actives have a fitted effect of over 55% in size
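HEK293 cells carry an SMN2 […]–luciferase reporter in which exon 7 inclusion puts luciferase in frame. Cells were plated 10-12 h before compound addition, then incubated 30-36 h at 37C. ONE-Glo luminescence was read; sodium butyrate at 4.5 mM final served as control.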
* marks the source's active call; other numbers are inactive results; ? = inconclusive; nt = no result shown; [ ] = remark or other dose. Shown are actives, neighbours in structure and some others; about 7.4% of the full set was active somewhere. Calls follow the shape of the dose curve; as a rule, active = well fitted curve in the direction sought with a large enough effect; inconclusive = small, poorly fitted or top-dose-only effect, or another doubt; inactive = no such curve, though single readings can be large; an effect the other way counts as inactive or inconclusive. Potency is read from the fitted curve at half-maximal effect.

SMILES	NPC1 prom act	FLuc counter	ELG1 genotoxic	Luc counter	Rab9 promoter act	SMN2 splice enh
O=C(COC(=O)CCCSc1nc2ccccc2[nH]1)Nc1cccc(F)c1	-2%	13µM*	1%	nt	-3%	nt
CCN(CC)S(=O)(=O)c1ccc(NC(=O)c2cccs2)cc1	-6%	2%	-1%	0%	-3%	nt
O=C(CN1CCOCC1)NCCNC(=O)CN1CCOCC1	-2%	-1%	-1%	1%	-2%	13µM*
CCSc1nnc(NC(=O)c2cnccn2)s1	8%	2%	9%	-3%	-1%	19%
CC(C)OC(=O)CC(=O)CSc1nc2c(cc1C#N)CCC2	-5%	19µM*	1%	-5%	3%	-19%
O=C(NC1CC1)C1CCN(S(=O)(=O)c2ccc(Cl)c([N+](=O)[O-])c2)CC1	1%	nt	-6%	nt	-1%	nt
Cc1ccnc(NC(=O)c2ccc(OCC3CCCO3)cc2)c1 (stereo not drawn)	0.28µM*	0.95µM*	?	nt	0.13µM*	nt
CC(C)c1[nH]nc2c1C(Cc1ccccc1)C(C#N)=C(N)O2 (stereo not drawn)	-3%	2%	-2%	1%	4%	5%
O=C(Nc1ccc(O)c(-c2nc3ccccc3o2)c1)c1sc2ccccc2c1Cl	nt	-11%	nt	nt	nt	3%
Cc1cccc(NC(=O)C(=O)C2C(=O)Nc3ccccc32)c1 (stereo not drawn)	21%	15µM*	4%	nt	18%	nt
Cc1nc(-c2cccc(NC(=O)c3ccc(-n4cccn4)cc3)c2)cs1	-1%	6.7µM*	-3%	nt	-7%	nt
Cc1cccc(-c2cc3nc4c(c(N5CCCC(O)C5)n3n2)CCC4)c1 (stereo not drawn)	0%	-17%	-15%	0%	-3%	-22%
COc1ccc(NC(C)=O)cc1S(=O)(=O)N1CC=C(c2ccccc2)CC1	nt	nt	-1%	nt	nt	nt
O=C(c1ccccc1)N1CCN(CC(O)COc2cccc3ccccc23)CC1 (stereo not drawn)	3%	1%	0%	nt	4%	nt
CCC(=O)Nc1cccc(-c2cc3ccccc3oc2=O)c1	?	12µM*	?	0%	?	-37%
CCC(C)NC(=O)c1cc2cc3ccc(OC)cc3nc2s1 (stereo not drawn)	0.56µM*	3µM*	?	-8%	0.35µM*	13µM*
CN(CC(=O)O)Cc1nc2ccccc2[nH]1	1%	21µM*	?	-4%	-3%	1%
COC(=O)Cc1ccc(NC(=S)NCCC(C)C)cc1	-3%	17µM*	-2%	-3%	3%	10%
O=C(N/N=C/c1ccc(OC2CSC2)cc1)c1ccccc1	3.2µM*	2.4µM*	?	-19%	2.2µM*	21%
O=C(c1ccc(-c2cccc(Cl)c2)o1)N1CCN(c2ccc([N+](=O)[O-])cc2)CC1	1%	2%	7%	0%	0%	-14%
CN(C)S(=O)(=O)c1ccc(C(=O)Nc2cccc(S(=O)(=O)NC3=NCCC3)c2)cc1	-2%	-19%	0%	nt	-3%	nt
O=C(Nc1sc(-c2ccccc2)cc1C(=O)O)c1ccccc1	3.2µM*	?	23%	nt	2.8µM*	nt
Nc1cc([N+](=O)[O-])cc2oc(-c3ccccc3)cc12	?	19µM*	?	nt	?	nt
Cc1ccc(/C(O)=C/c2nc3cc(C)ccc3oc2=O)cc1	-2%	12µM*	1%	nt	-4%	nt
CC(=O)Nc1ccc(S(=O)(=O)NNC(=O)c2cccc(Cl)c2)cc1	-4%	-17%	0%	-4%	0%	-5%
SMILES	NPC1 prom act	FLuc counter	ELG1 genotoxic	Luc counter	Rab9 promoter act	SMN2 splice enh
COc1ccc(SCC(=O)Nc2ccc(N3CCN(C)CC3)c(F)c2)cc1	-1%	?	10%	2%	4%	-15%
Cc1ccc(-c2cc(C(=O)N3CCCCCC3)no2)cc1	0.5µM*	1.5µM*	?	nt	0.56µM*	nt
O=C(/C(=N\Nc1ccc(Br)cc1)Sc1nnnn1-c1ccccc1)c1ccccc1	-2%	0%	-5%	0%	-10%	14%
O=c1[nH]c(SCc2ccc(Br)cc2)nc2c1CCCC2	nt	1%	nt	nt	nt	nt
CC(C)c1ccc(/C=N/N2CCN(c3ccccn3)CC2)cc1	?	?	3%	nt	?	nt
Cc1cccc(NC(=S)NNC(=O)c2ccccc2Br)c1	22%	?	9%	0%	3.2µM*	13µM*
COc1ccc(C(=O)Nc2nnc(SCC(=O)NCc3ccco3)s2)cc1OC	?	-3%	2%	nt	18%	nt
CC(C)c1ccc(-c2nc3ccccc3s2)cc1	-18%	0.076µM*	-9%	nt	-37%	nt
Cc1cc(Cl)c2oc(C(=O)N(C)Cc3ccon3)c(C)c2c1	4µM*	13µM*	18µM*	nt	2.8µM*	nt
Fc1ccc(-c2csc(Nc3ccccn3)n2)cc1	3.5µM*	1.5µM*	2.1µM*	nt	3.2µM*	nt
CN1CCN(c2ccc(NC(=O)c3cccs3)cc2)CC1	3.2µM*	12µM*	?	-9%	0.56µM*	11µM*
Cc1cc(NC(=O)CSC2=NS(=O)(=O)c3cc(F)ccc3N2)no1	-1%	-3%	0%	nt	-6%	nt
COc1cccc(C2N=C(c3ccccc3C)NO2)c1OC (stereo not drawn)	19%	9.5µM*	?	nt	12%	nt
Cc1ccc(COc2ccc3oc(-c4ccccc4)c(C(=O)O)c3c2)cc1	nt	11µM*	nt	nt	nt	11%
CCc1nnc(NC(=O)/C=C/c2cccs2)s1	?	-16%	23µM*	1%	3.5µM*	?
CN(C)c1cccc(C(=O)Nc2cccc(S(=O)(=O)NC3=NCCC3)c2)c1	2.8µM*	21µM*	?	nt	2.2µM*	nt
Cc1ccc(CNC(=O)Nc2ccccc2)cc1	?	12µM*	9.2µM*	-9%	2.5µM*	16µM*
CN=c1scc(-c2ccccc2F)n1/N=C/c1ccc(O)c(O)c1O	?	0.76µM*	9%	11µM*	?	0.63µM*
O=C(CN1C(=O)CC(c2ccccc2)Sc2ccccc21)Nc1cccc(Cl)c1 (stereo not drawn)	nt	-12%	nt	nt	nt	1%
CCOc1cc(CNCCSc2nnnn2C)ccc1OCc1ccc(Cl)cc1Cl	nt	-11%	nt	nt	nt	-29%
CCN(CCN(C)C)C(=O)Cn1ncc2c([nH]c3ccc(C)cc32)c1=O	nt	-2%	nt	nt	nt	nt
Oc1ccc2ccccc2c1SSc1c(O)ccc2ccccc12	5%[46.1 µM]	nt	nt	nt	1%[46.1 µM]	nt
CCN(Cc1ccncc1)Cc1ccc(Br)cc1	-2%	-1%	-1%	nt	-2%	nt
